# Compound activity deposited in PubChem by National Center for Advancing Translational Sciences (NCATS).
# SNCA viab count = cell viability loss counter-screen. HEK-293-SNCA-luc viability, GF-AFC fluorescence, 24 h. Potency, µM (titrated, usually from 57.1 µM), without a hit: top-dose activity change, negative = cytotoxicity, actives largely listed as cytotoxic. 0.12% of 150,000 active. AID 1671193;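 further: potency means the concentration at half of the fitted maximal effect; 0% = DMSO-treated cells and -100% = medium-only wells without cells; nearly all actives have a fitted effect of over 30% in size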
#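 HEK-293-SNCA-luc cells (1500/well) plated 24 h, then exposed 24 h to a dilution series; GF-AFC added 30 min at 37C, fluorescence 405/540 nm; normalised to medium-only and DMSO wells, Hill fit.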
# HEK cytotox = cytotoxic compounds in HEK 293 cells; 6.6% of 94,000 active; AID 1345083; HEK 293 viability, ATP luminescence (CellTiter-Glo), 48-72 h; Potency, µM (top dose mostly 115 µM), for inactives: top-dose activity change, negative = cytotoxicity, most hits filed as inhibitors; further: potency means the concentration at half of the fitted maximal effect; nearly all actives have a fitted effect of over 60% in size
#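 Read-out: CellTiter-Glo ATP luminescence. Cells: HEK 293, 250 cells/well. Exposure: 48 or 72 hr, 37 degree Celsius.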
# FLuc inh = Photinus pyralis luciferase inhibition. purified P. pyralis luciferase, luminescence, biochemical. Potency, µM (doses to about 115 µM), actives largely listed as inhibitors. 2.5% of 76,000 active. AID 1347043; further: potency means the concentration at half of the fitted maximal effect; nearly all actives have a fitted effect of over 65% in size
#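 Biochemical qHTS: compound (6-point titration) added to 10uM D-luciferin plus 10uM ATP in Tris acetate pH 7.5 buffer with Mg, Tween-20 and BSA, then purified enzyme at 10nM; light output imaged.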
# SNCA expr inh = inhibitors of alpha-synuclein (SNCA) gene expression; HEK-293 SNCA-luciferase knock-in, luminescence, 24 h; Potency, µM (top dose mostly 57.2 µM), for inactives: at the highest dose activity change, negative = inhibition, hits mostly inhibitors; 0.17% of 140,000 active; AID 1671194;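 further: potency means the concentration at half of the fitted maximal effect; plate controls were DMSO cells for no effect and cell-free wells for full effect; nearly all actives have a fitted effect of over 45% in size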
# IP6K1 inh = blocks human inositol hexakisphosphate kinase 1. AID 1645851. Q92551. 0.81% of 140,000 active. IP6K1 kinase, ADP-Glo luminescence, 2 h; stronger effect = lower value. activity change, % (series mostly up to about 58 µM); in the data active means activity change below about -25%
# Target sequence (Q92551 whole entry, looked up): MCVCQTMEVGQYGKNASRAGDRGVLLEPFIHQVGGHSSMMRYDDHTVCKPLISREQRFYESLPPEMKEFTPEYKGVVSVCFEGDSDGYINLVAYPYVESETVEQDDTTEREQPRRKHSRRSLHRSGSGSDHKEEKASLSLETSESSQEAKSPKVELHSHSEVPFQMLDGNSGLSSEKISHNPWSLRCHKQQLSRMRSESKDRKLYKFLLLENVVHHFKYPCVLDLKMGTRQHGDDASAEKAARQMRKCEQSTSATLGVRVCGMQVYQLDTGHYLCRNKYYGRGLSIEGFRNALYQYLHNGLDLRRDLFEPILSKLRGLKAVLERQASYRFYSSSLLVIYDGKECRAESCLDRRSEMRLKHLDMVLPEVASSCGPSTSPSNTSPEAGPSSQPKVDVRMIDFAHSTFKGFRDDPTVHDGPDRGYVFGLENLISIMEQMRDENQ
#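 ADP-Glo luminescence measures ADP made by human IP6K1 during a 2 h RT reaction with ATP/IP6 (mix at 1.3 mM/130 uM); top library doses 57.5 and 19.1 uM final.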
# NIH3T3 tox = kills NIH 3T3 cells; NIH 3T3 viability, CellTiter-Glo ATP luminescence, 48-72 h; Potency, µM (series often up to 96.7 µM), for the others: top-dose activity change, negative = cytotoxicity, usual class: inhibitors; 4.3% of 94,000 active; AID 1345082; further: potency means the concentration at half of the fitted maximal effect; nearly all actives have a fitted effect of over 55% in size
#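 Luminescent ATP readout (CellTiter-Glo, 10 min RT) after 48 or 72 hr compound exposure of NIH 3T3 cells seeded at 400 cells/well in 1536-well format; quantitative HTS.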
# * marks the source's active call; other numbers are inactive results; i = inactive; ? = inconclusive; nt = no result shown; ! = not active in a repeat; [ ] = another dose, or the depositor's remark. Hits are enriched below; roughly 7.3% of the tested compounds scored in any of these assays. Unless noted, the call rests on the fitted dose curve; in most records, active means well fitted curve in the direction sought with a large enough effect; inconclusive means small, poorly fitted or top-dose-only effect, or another doubt; inactive means no such curve, though single readings can be large; an effect the other way counts as inactive or inconclusive. Unless noted, on the % scale 0 is the no-effect control and ±100 the full control effect.
SMILES,SNCA viab count,HEK cytotox,FLuc inh,SNCA expr inh,IP6K1 inh,NIH3T3 tox
Clc1ccccc1C1(c2ccnc(NCc3ccccc3)n2)CCNCC1,?,?,i,?,-23,25µM*
COc1ccc(-c2[nH]ncc2CN2CCn3nnc(CCC(=O)N4CCCC4)c3C2)cc1,5%,-5%,i,8%,-9,-10%
O=C(c1csc(-c2cccs2)n1)N1CCC2(CCCO2)CC1,-13%,?,35µM*,42%,-2,?
CC(C)c1noc(-c2cn(C3CCN(C(=O)c4ccsc4)CC3)nn2)n1,5%,-14%,i,-22%,4,-24%
O=C(C1CCCC1)N1CC2(CCCN2C2COC2)Cc2ccccc21 (centres undefined),-17%,-27%,nt,?,-15,-11%
O=C(C1CCN([S+](=O)([O-])c2cccc(C(F)(F)F)c2)CC1)N1CCCC(c2nc3ncccc3[nH]2)C1 (centres undefined),2%,?,nt,0%,2,?
CN(C)CCNC(=O)c1ccc2c(c1)C1(CCN(CC3CC3)C1)CN2Cc1ccccc1 (centres undefined),-23%[87.6 µM],45µM*,i,?,-4,32µM*
O=C(NCc1cccc(F)c1)C1CCCCN1Cc1ccc(-c2ccsc2)cc1 (centres undefined),-17%,40µM*,nt,?,1,28µM*
Cc1cc(=O)n(CC(=O)Nc2ccc(C)c(C)c2)c(N2CCC(C)CC2)n1,-16%,?,i,?,5,?
CN1CCC(OC2CCN(C(=O)c3ccc(Cl)cc3)CC2)CC1,4%,6%,i,-5%,-9,-16%
CN1c2cc(C(=O)Nc3ccc(Br)cc3)ccc2C(=O)N2CCCCCC21 (centres undefined),8%[12.5 µM],35µM*,?,21%,15,?
COc1ccc(OCC2CN(Cc3cccs3)C(=O)c3ccc(C)nc3O2)cc1 (centres undefined),nt,?,nt,nt,-7,?
Cc1ccccc1CNC[C@H]1Cn2cc(-c3ccccc3)nc2CO1,-5%[87.6 µM],100µM*,i,31%[87.6 µM],-1,?
NC(=O)C1(C(=O)N2CCC(n3nccc3NC(=O)c3ccccc3)CC2)CC1,-9%,-10%,i,-15%,4,-6%
OC[C@@H]1CN(C2CCCC2)C[C@H]1c1nc(-c2ccncc2)no1,-3%,i,25µM*,115%,-8,-12%
CN1C[C@@H](NC(=O)c2ccccn2)C[C@H]1c1nc(-c2ccc3ccccc3c2)no1,-9%[87.6 µM],?,32µM*,83%[87.6 µM],-13,?
O=C(c1ccc2oc(-c3ccncc3)nc2c1)N1CCOCC1,2%,-15%,nt,16%,4,?
COc1ccc(C2Cn3cnc(C(=O)N4CCC(C(=O)Nc5ccccc5)CC4)c3CO2)cc1 (centres undefined),-13%,2%,?,25%,6,0%
CCCN(C)CC1(O)CCC2(CCN(C(=O)C3CCCC3)CC2)CC1,15%,?,nt,2%,-9,?
O=C(Cc1cccc(Cl)c1)NC1CCN(Cc2ccc(-c3ccsc3)cc2)C1 (centres undefined),nt,?,nt,nt,2,8.9µM*
CC(C)C[C@@H]1N[C@H](C(=O)NC2CCC2)Cc2cn(Cc3ccccn3)c3cccc1c23,?,28µM*,i,?,-11,35µM*
O=C1COCCN1C1CCN(Cc2ccccc2)CC1,-10%[87.6 µM],-8%[172 µM],nt,-11%[87.6 µM],-8,-7%[138 µM]
O=C(NCc1ccc2c(c1)OCO2)C1CCCCN1Cc1ccc(-c2ccsc2)cc1 (centres undefined),-6%,22µM*,nt,-32%,2,13µM*
CCC1Oc2ccc(NC(=O)Nc3cccc(OC)c3)cc2CN(Cc2ccc3c(c2)OCO3)C1=O (centres undefined),-1%,32µM*,i,?,-3,?
COc1ccccc1N1CCN(C(=O)c2ccc3c(c2)C(O)CCCCCN3C)CC1 (centres undefined),-30%,45µM*,i,-55%,-9,?
SMILES,SNCA viab count,HEK cytotox,FLuc inh,SNCA expr inh,IP6K1 inh,NIH3T3 tox
O=C(NCc1ccco1)c1ccc2c(c1)n(Cc1ccc(F)cc1)c(=O)c1ccnn12,?,?,i,?,35,22µM*
CCCCn1c(=O)c(C(=O)NC2CC2)nc2cccnc21,-9%[87.6 µM],i,nt,1%[87.6 µM],3,-2%[138 µM]
O=C1CC2(CCN(Cc3cccnc3)CC2)Oc2cc(Cl)ccc21,-7%,?,25µM*,101%,7,?
O=C(NC1CCCC1)c1ccc(-c2ccc(N3CCSCC3)nc2)cc1,-6%,?,i,32%,-1,-3%
O=C(NCCc1ccc(Cl)cc1)c1nc(-c2cccnc2)c2ccccn12,?,32µM*,i,-26%,11,40µM*
O=C(NCCC1CCN(C(=O)Nc2cc(F)cc(F)c2)CC1)c1ccccc1,-3%,?,28µM*,79%,-11,-26%
O=C(NCCc1ccc(F)cc1)C1CCN(c2nccc(Nc3ccccc3F)n2)CC1,?,28µM*,nt,-47%,-3,?
O=C(NC1CCCc2c1[nH]c1ccc(Cl)cc21)c1ccncc1 (centres undefined),5%,22µM*,i,0%,6,?
Fc1ccccc1CN1CCOC[C@H]1c1ncc(-c2cccc(Cl)c2)[nH]1,-4%[87.6 µM],79µM*,i,-18%[87.6 µM],-1,79µM*
Cc1cccc(-c2ccccc2C(=O)N2CCCC(CO)(Cc3ccccc3F)C2)c1 (centres undefined),-24%,20µM*,i,-26%,1,79µM*
O=C(c1ccccc1F)N1CCN(c2ccc3nnc(-c4ccccc4)n3n2)CC1,nt,-16%,nt,nt,20,?
COc1cccc(CC(=O)N2CCC3(CC2)CC(Cc2nc(-c4ccncc4)no2)CCO3)c1 (centres undefined),-3%,40µM*,i,-1%,-12,?
COC(=O)[C@@H]1Cc2c([nH]c3ccccc23)[C@H]2C[C@@H](NCCNC(C)=O)C[C@@H](c3ccc(C(F)(F)F)cc3)N21,-24%,25µM*,i,-11%,-6,20µM*
O=C(OCc1ccccc1)N1CCC(Oc2cnc3c(ccn3-c3cncnc3)c2)CC1,-16%[87.6 µM],79µM*,i,-3%[87.6 µM],-13,?
CC(C)(C)C(=O)N[C@H]1C[C@@H](Cc2cc(COc3ccccc3)on2)C1(C)C,-21%[87.6 µM],?,i,-8%[87.6 µM],-3,?
Cc1nccn1-c1ccc(NC(=O)C2CCCN(c3ncccc3C#N)C2)cc1 (centres undefined),-30%,40µM*,i,1%,-8,?
O=C(O)c1ccc(-c2cc(C(F)(F)F)ccc2Cl)cc1,2%[87.6 µM],-3%[172 µM],nt,19%[87.6 µM],-17,-14%[138 µM]
COC(=O)N1CC2=CC(C)(C)COc3ccc(OC)c(c32)C1,nt,?,nt,nt,-1,?
COc1cccc(-c2cc(C(=O)NCc3cccs3)c3cnn(C)c3n2)c1,nt,?,nt,nt,7,25µM*!
